“And” between values parts separate entries of the source, which are not always exact repeats. Identical values can stand only once. The panel holds about 83,000 compounds, 20% with a hit somewhere; the sample as a whole holds those more often.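 Growth was measured after 48 h exposure to one concentration of compound in 96-well plates. Values under 10 count as active.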 The source made the active and inactive calls.
Tests used:
Test in all cases: NCI-60 one-dose screen, 48 h (100 = growth as untreated, 0 = no growth, -100 = all killed)
Conditions in all cases: 10 µM unless noted
[1] = tested on: NCI-H23 lung
[2] = tested on: NCI-H226 lung
[3] = tested on: NCI-H322M lung
[4] = tested on: HOP-62 NSCLC
[5] = tested on: NCI-H460 lung
[6] = tested on: NCI-H522 lung
[7] = tested on: A549/ATCC NSCLC
[8] = tested on: 786-0 renal
[9] = tested on: DU-145 prostate
[10] = tested on: K-562 leukemia
[11] = tested on: MALME-3M melanoma
[12] = tested on: MDA-MB-231 breast
[13] = tested on: RXF 393 renal
[14] = tested on: SF-268 CNS
[15] = tested on: SF-295 CNS
[16] = tested on: SF-539 CNS
[17] = tested on: UACC-257 melanoma
[18] = tested on: M14 melanoma
[19] = tested on: COLO 205 colon
[20] = tested on: HOP-92 NSCLC

Measured: growth

COc1cc(/C=C2\C(=O)N(CCCCn3c4ccccc4c(=O)c4ccccc43)c3ccccc32)cc(OC)c1O
inactive: [1] 71.6% | [2] 91.5% | [3] 86% | [4] 102% | [5] 60% | [6] 27.4% | [7] 95.4% | [8] 88.3% | [9] 60.4% | [10] 15.6% | [11] 66.3% | [12] 70% | [13] 70.5% | [14] 60.1% | [15] 84% | [16] 64.3% | [17] 81.7% | [18] 52.3%

COc1cc(/C=C/C(=O)c2ccc(NC(=O)CSc3nnc(-c4cc(-c5ccccc5)nc5ccccc45)n3-c3ccccc3)cc2)cc(OC)c1OC
inactive: [1] 86.8% | [2] 85.4% | [3] 91.7% | [4] 93.7% | [5] 90.4% | [6] 70.7% | [7] 85.8% | [8] 94.7% | [19] 86.4% | [9] 83.7% | [10] 49.7% | [11] 94.6% | [12] 64.2% | [13] 94.1% | [14] 90.8% | [15] 96.6% | [16] 88.3% | [17] 109% | [18] 94.5%

CCN1C(=S)N(CC)C2C1NC(=S)N2/N=C/C=C/c1ccccc1 (centres undefined)
inactive: [1] 58.5% | [2] 64.5% | [3] 51.1% | [4] 44.4% | [5] 12.4% | [7] 37.6% | [8] 40.9% | [19] 33.4% | [9] 30.6% | [10] 15.5% | [11] 28% | [12] 52.7% | [14] 55.6% | [15] 19.6% | [16] 11.4% | [17] 41.7% | [18] 24.8%
active: [6] -7.6% | [13] 2.31%

O=C(/C=C/c1ccc(Cl)s1)c1ccc(Cl)s1
inactive: [1] 89.4% and 110% | [2] 91.4% and 102% | [3] 97.4% | [5] 101% and 115% | [6] 70.1% and 87.1% | [7] 96.8% | [8] 79.7% and 94.8% | [19] 112% and 122% | [9] 97.8% and 114% | [10] 95% and 92.6% | [11] 114% | [12] 108% and 112% | [13] 90.8% and 89.7% | [14] 100% and 109% | [15] 90.7% | [16] 114% and 98.3% | [17] 101% and 103% | [18] 101% and 115%

COc1cc(F)c(/C=C/c2cc(/C=C/c3cc(OC)c(OC)cc3F)n(-c3cc(F)cc(F)c3)n2)cc1OC
active: [1] -20.2% | [11] -6.11% | [18] -19.5%
inactive: [2] 98.1% | [3] 15.2% | [4] 85.8% | [5] 47% | [6] 47.1% | [7] 44.1% | [8] 88.3% | [9] 43.1% | [10] 20.3% | [12] 54.9% | [13] 85.6% | [14] 34% | [15] 54.2% | [16] 83.4% | [17] 24%

CCCCCCCCn1ccc2cc(NC(=O)CN3CCN(c4nc(C)cc(N5CCCCC5)n4)CC3)ccc21
inactive: [1] 86% | [2] 86.1% | [3] 101% | [4] 100% | [5] 93.7% | [6] 76.7% | [7] 83.4% | [8] 88.4% | [19] 84.7% | [9] 95.2% | [10] 56% | [11] 112% | [12] 85.7% | [13] 86.9% | [14] 93.3% | [15] 103% | [16] 105% | [17] 115% | [18] 90.6%

CC/C(=C(/c1ccc(O)cc1)c1ccc(OCCN2CCCCCC2)cc1)c1ccc(Cl)cc1
inactive: [1] 80.4% | [2] 89.2% | [3] 84.1% | [4] 98.8% | [5] 46% | [6] 90.2% | [7] 70.6% | [8] 18.4% | [9] 82.9% | [11] 47.5% | [12] 88.4% | [13] 63.7% | [14] 63.4% | [15] 87.8% | [16] 78.2% | [17] 87.3% | [18] 17%
active: [19] 4.48% | [10] -21.5%

O=C1C(N2CCOCC2)=C(I)C(=O)c2ncccc21
active: [10] 4.52%
inactive: [1] 58.1% | [2] 84.8% | [3] 99.1% | [4] 55.8% | [5] 58.8% | [6] 36.5% | [7] 85.8% | [8] 90% | [19] 102% | [9] 84.8% | [11] 87.3% | [12] 87.1% | [13] 72.6% | [14] 71.5% | [15] 97.3% | [16] 82.7% | [17] 85% | [18] 87.1%

COc1ccc(/C=C2\COc3ccc(O)c(O)c3C2=O)c(OC)c1OC
active: [6] -45.2% | [10] 9.86% | [12] -2.18% | [16] -9.26%
inactive: [1] 38.6% | [2] 63.9% | [3] 56.2% | [4] 17.7% | [5] 24.9% | [7] 43.1% | [8] 28% | [19] 72.3% | [9] 13.9% | [11] 24.2% | [13] 50.8% | [14] 48% | [15] 91.7% | [17] 45.6% | [18] 38.4%

NC1=CC(=O)c2cccnc2C1=O
active: [1] -33.1% | [5] -53.6% | [6] -57.9% | [9] -1.98% | [10] -48.4% | [11] -81.4% | [12] -13.5% | [14] -0.409% | [16] -89.2% | [17] -48.4% | [18] -88.6%
inactive: [2] 59.2% | [3] 71.1% | [4] 14.6% | [7] 26.6% | [8] 26.5% | [19] 76.7% | [13] 15.8% | [15] 22.4%

Cc1ccc(S(=O)(=O)OC[C@@]2(C)CC[C@]3(C)CC[C@]4(C)C(=CC[C@@H]5[C@@]6(C)CCCNC(C)(C)[C@@H]6CC[C@]54C)[C@@H]3C2)cc1
active: [1] -64.5% | [3] -87.4% | [4] -82.8% | [5] -74.6% | [6] -81.5% | [7] -75.9% | [8] -79% | [19] -82.6% | [9] -90.7% | [10] -39.5% | [11] -75.8% | [12] -85.7% | [13] -85.9% | [14] -55.2% | [16] -93.2% | [17] -58.7% | [18] -68.5%
inactive: [2] 19.7% | [15] 85.6%

COc1ccc(C(CC(=O)c2ccc3c(c2)OCO3)C(=O)O)cc1OC (centres undefined)
inactive: [1] 104% and 96.7% | [2] 110% | [3] 107% and 96.1% | [4] 106% and 104% | [5] 102% and 112% | [6] 88.6% and 78.1% | [7] 92.6% and 98% | [8] 111% and 98.6% | [19] 122% and 107% | [9] 121% and 106% | [10] 119% and 90.1% | [11] 114% and 90.3% | [12] 128% and 113% | [13] 115% and 106% | [14] 111% and 97.7% | [15] 86.9% and 81.9% | [16] 126% and 104% | [17] 91.5% and 106% | [18] 115% and 103%

CCOc1ccc(N2C(N)=NC(N)=NC2(C)C)cc1
-32.6% (active) and 83% (inactive): [19]
inactive: [1] 47.6% and 83.8% | [3] 45.2% and 99.4% | [4] 26.6% and 84.5% | [5] 13.7% and 104% | [20] 10.3% and 72.5% | [7] 19.5% and 44.8% | [8] 56.5% and 84.2% | [9] 15.3% and 104% | [10] 10% and 72.3% | [11] 25.3% and 91.9% | [12] 49.5% and 102% | [14] 42.1% and 97.5% | [17] 19.3% and 72.1% | [18] 24.2% and 89.3%
-31.9% (active) and 95.8% (inactive): [15]
-7.67% (active) and 90.1% (inactive): [6]
-29.1% (active) and 92.4% (inactive): [16]
-4.94% (active) and 98.1% (inactive): [13]

— PubChem BioAssay (NCI)
